Screening results deposited in PubChem by The Scripps Research Institute Molecular Screening Center.
PLC-gamma1 inh – blocks human PLC-gamma1 enzyme activity; AID 720700; inhibition, % at 12.2 µM; P19174; actives 0.84% (n = 370,000); purified PLC-gamma1, fluorogenic substrate, fluorescence; in the data active = inhibition above about 9.5%
UHRF1 binding – blocks human UHRF1 binding to methylated DNA. Q96T88. UHRF1 binding to methylated oligo, TR-FRET. inhibition, % at 4.4 µM. actives 0.75% (n = 370,000); in the data active = inhibition above about 21%;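 note: UHRF1 SRA domain binding a hemimethylated CpG hairpin DNA probe; 0% = median of test compound wells and 100% = reference inhibitor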
Target sequence (Q96T88 whole entry, looked up, the tested form may be a part): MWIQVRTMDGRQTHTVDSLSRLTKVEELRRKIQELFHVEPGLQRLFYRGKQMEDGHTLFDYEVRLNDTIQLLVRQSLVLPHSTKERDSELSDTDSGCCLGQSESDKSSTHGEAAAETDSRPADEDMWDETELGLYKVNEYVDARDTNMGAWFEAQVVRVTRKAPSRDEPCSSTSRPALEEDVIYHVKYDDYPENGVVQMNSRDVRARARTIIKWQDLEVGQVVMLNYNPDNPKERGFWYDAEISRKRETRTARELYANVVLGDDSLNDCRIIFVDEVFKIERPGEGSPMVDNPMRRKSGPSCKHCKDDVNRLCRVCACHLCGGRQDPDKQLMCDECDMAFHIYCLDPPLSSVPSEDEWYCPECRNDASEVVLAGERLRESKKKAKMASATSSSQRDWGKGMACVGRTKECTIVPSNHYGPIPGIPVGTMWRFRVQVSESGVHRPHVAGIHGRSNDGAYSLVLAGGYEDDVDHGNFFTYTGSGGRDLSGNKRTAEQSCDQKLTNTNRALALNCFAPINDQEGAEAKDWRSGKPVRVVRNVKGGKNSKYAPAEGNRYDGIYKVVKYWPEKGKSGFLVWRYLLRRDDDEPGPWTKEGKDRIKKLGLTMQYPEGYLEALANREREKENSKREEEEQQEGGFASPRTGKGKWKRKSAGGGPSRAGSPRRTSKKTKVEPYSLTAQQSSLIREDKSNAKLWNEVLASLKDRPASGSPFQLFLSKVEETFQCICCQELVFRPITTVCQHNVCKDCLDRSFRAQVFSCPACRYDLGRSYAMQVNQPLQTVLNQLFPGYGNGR
PLC-beta3 inh – PLC-beta3 (human) inhibition, primary screen. Purified PLC-beta3, fluorogenic substrate, fluorescence. inhibition, % at 12.2 µM. actives 0.18% (n = 370,000). Q01970; in the data active = inhibition above about 11%;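 note: 0% = median of compound wells on plate and 100% = full blocker control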
MBD2 inh – MBD2-methylated oligo binding inhibition; TR-FRET, MBD2 binding to methylated oligonucleotide; actives 0.31% (n = 370,000); inhibition, % at 4.4 µM; AID 686964; in the data active = inhibition above about 13%
LEDGF integ inh – blocks HIV-1 LEDGF/p75-dependent DNA integration; actives 0.64% (n = 370,000); inhibition, % at 3.7 µM; TR-FRET IN-LEDGF/p75 DNA integration, Eu/Cy5;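 active = inhibition above the screen-wide mean plus 3 SD, cut at about 13% in these data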;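 note: signal is the Cy5 over europium emission ratio at 671 and 618 nm; 0% = plate median of compound wells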
* = called active by the depositor. The list is not random: actives were taken first. Their share in the collection is about 2.3%.

SMILES | PLC-gamma1 inh | UHRF1 binding | PLC-beta3 inh | MBD2 inh | LEDGF integ inh
COC(=O)c1ccc2nc(-c3ccc(C#N)cc3)c(Cc3cccc(Cl)c3)n2c1 | -27 | 21* | -46 | 3 | 1
CC1(OC(=O)CCc2ccccc2)C(=O)C=C2C=C(c3ccc(C#N)cc3)N(Cc3ccco3)C=C2C1=O (configuration not stated) | -94 | 14 | -126 | -2 | 17*
COc1ccc(CNC(=O)c2sc(=O)n(Cc3cc(C(C)=O)ccc3OC)c2C)cc1 | -1 | 22* | 2 | 6 | 7
COC(=O)c1cc(Br)c(=O)n(-c2nccs2)c1 | -5 | -2 | -8 | 3 | -1
COc1ccccc1-n1c(SCC(=O)NC(C)(C)C)nc(O)c(Cc2ccccc2)c1=O | 2 | 22* | 0 | 6 | 0
CC(C)(C)Cc1c(-c2ccc(C#N)cc2)nc2ccc(Cl)cn12 | -17 | 21* | -23 | 4 | -4
CCOC(=O)Cc1nn(C)c(=O)c2ccccc12 | 1 | 26* | 0 | 4 | 0
CCN1C[C@@H]2[C@@H]3C(=O)N(Cc4ccccc4)C(=O)[C@@H]3[C@](C)(C1=O)N2C(=O)c1ccccc1 | 2 | -3 | 11* | -3 | 2
Cn1cc(-c2ccccc2C(N)=O)c(=O)c2ccccc21 | -17 | 6 | -25 | 0 | -4
COc1cc(NC(=O)CSCc2cnn(-c3ccccc3)c2-n2cccc2)cc(OC)c1 | 0 | -4 | 4 | 2 | 1
C=C[C@H]1CN2CCC1C[C@H]2[C@H](O)c1ccnc2ccc(OC)cc12 (some centres not stated) | -4 | -2 | -7 | 1 | -5
COC(=O)C[C@@H]1CC[C@H]2[C@H](COc3ccc(NC(=O)c4ccc(OC)cc4)cc3C(=O)N2C)O1 | 3 | 0 | 2 | 4 | -3
N#Cc1ccc(/C=C/C(=O)c2ccc3c(c2)OCO3)cc1 | 2 | 26* | -3 | -2 | 2
COc1ccc(CNCC#Cc2cccnc2)c(OC)c1 | -5 | -2 | -3 | -5 | -2
Cc1nc2c(=O)[nH]c(=S)[nH]c2[nH]c1=O | -27 | 85* | -64 | 48* | 22*
CC(C)(C)OC(=O)N(CCc1ccccc1)Cc1cccc(OCc2cccc(NC(=O)c3ccccc3)c2)c1 | 9.9* | 3 | 6 | -4 | 5
CCn1cc(/C=C(\NC(=O)c2cc(OC)c(OC)c(OC)c2)C(=O)NCCN2CCOCC2)c2ccccc21 | -2 | -1 | -10 | -4 | 2
CN(C)CCNC(=O)C1CCCNC1=O (configuration not stated) | 0 | -1 | 0 | 6 | -1
CCOc1ccc(NC(=S)C(C#N)=C2N(C)c3ccccc3N2C)cc1 | -2 | 22* | -9 | 1 | -6
O=[N+]([O-])c1cc(/C=N/Nc2nc3ccccc3[nH]2)c(O)cc1O | 48* | -8 | 4 | -7 | -3
COC(=O)C1CCN(C(=O)CN2CCC(C(=O)c3ccc(C)cc3)CC2)CC1 | -4 | 2 | -2 | 3 | -1
CC(=O)c1cc(-c2cnn(Cc3ccccc3)c2)c(=O)n2c1CCC2 | -12 | 1 | -21 | 2 | 5
CC1=CC(C)(C)N2C(=O)C3(C(C#N)=C(N)OC4=C3C(=O)CC(C)(C)C4)c3cccc1c32 (configuration not stated) | -3 | 21* | 3 | 12 | 1
Cc1c(NC(=O)C(C)NCC2CCCO2)c(=O)n(-c2ccccc2)n1C (configuration not stated) | 1 | 38* | 2 | -3 | 0
COc1ccc(N(CC(=O)NCCc2ccccc2)C(=O)c2csnn2)cc1 | 3 | 3 | -3 | -3 | 0
O=C(OC12CCCN(C1)/C(=C/c1ccc(Cl)cc1)C2)c1ccc(Cl)cc1 (configuration not stated) | 0 | 1 | 1 | 1 | 0
C[C@H]1[C@@H](OC(=O)Nc2cc(Cl)ccc2Cl)CC[C@@]23CCCN2C(=O)CCC[C@@H]13 | 2 | 2 | 3 | -5 | 3
C#CCN1CC(N(C)CCOC(=O)c2cc3ccccc3[nH]2)CS1(=O)=O (configuration not stated) | -3 | 2 | -5 | 4 | -2
CCOc1ccccc1C1CC(=O)Nc2cc3c(cc21)OCCO3 (configuration not stated) | 1 | 23* | 0 | -2 | 5
CC(C)Oc1ccc(CCC(=O)N/N=C/c2ccncc2)cc1 | -2 | 27* | -11 | 0 | -3
